Compound activity from PubChem BioAssay.
An excerpt weighted towards active compounds, which were near 3.5% of everything screened.
Pf apPOL block – Pf-apPOL inhibitors, biochemical, fluorescence; Plasmodium falciparum apicoplast DNA polymerase (apPOL); Recombinant Pf-apPOL, molecular beacon fluorescence, 1.5 h; inhibition, % at 10 µM; 210,000 tested, 0.25% active; AID 1794808, 2022
mHTT CaM bind – mutant huntingtin-calmodulin interaction inhibitors – biochemical, AlphaScreen, primary screen. P42858. AlphaScreen His-mHTT/GST-CaM binding, luminescence. inhibition, % at 15 µM. 190,000 tested, 3.6% active;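 further: 0% = both proteins with DMSO and 100% = one protein alone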
Active calls of the source: *; x = not tested or not shown. No stated cut-off is given here; in the data, active means inhibition above about 50%; inactive means the rest.

SMILES | Pf apPOL block | mHTT CaM bind
COc1cc(/C=C/[N+](=O)[O-])cc(I)c1O | -3 | 52*
COc1cccc(CN2CCN(c3ccc(F)cc3)CC2)c1OC | 58* | 6
CN(C)c1ccc(CN2CCN(Cc3ccccc3)CC2)cc1 | -3 | 3
Cc1ccc(CC2C(=O)N(C)C(=O)N(C)C2=O)s1 | -6 | 7
O=C1CNC(c2ccccc2)c2cc(Br)ccc2N1 (stereo unspecified) | -4 | -1
COc1cc(/C=C/[N+](=O)[O-])cc(Br)c1O | -1 | 52*
COc1ccccc1CCNCc1cccc([N+](=O)[O-])c1 | -3 | -4
O=C(c1nccs1)C1CCCN1 (stereo unspecified) | x | 98*
CC1(C)Cc2c(C#N)c(N3CCNCC3)nc(Cc3ccccc3)c2CO1 | 2 | 3
CN(C)c1ccc(CN2CC=C(c3ccc(F)cc3)CC2)cc1 | 3 | 52*
CCC1(C)CC(CCNCc2ccc(OC)cc2)(c2ccccc2OC)CCO1 (stereo unspecified) | -2 | 8
COc1ccc2c(c1)C1(CCN(C(=O)c3ccccc3)C1)C(=O)N2 (stereo unspecified) | -4 | 8
